Potency and outcome data for seven compounds are collected here from PubChem BioAssay (Tox21).

Assay [1] in a line: qHTS assay to identify small molecule agonists of the vitamin D receptor (VDR) signaling pathway - cell viability counter screen (AID 743224). Note: nearly all actives have a fitted effect of over 50% in size. Note: potency is the fitted concentration of half-maximal effect. The procedure, abridged:
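In parallel with the bla FRET readout, cytotoxicity toward VDR-bla cells after 16 h compound exposure was assessed by CellTiter-Glo, with luminescence recorded after a 30 min room-temperature incubation.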

Assay [2] in a line: qHTS assay to identify small molecule antagonists of the vitamin D receptor (VDR) signaling pathway - cell viability counter screen (AID 743225). Note: nearly all actives have a fitted effect of over 50% in size. Note: potency is the fitted concentration of half-maximal effect. The method in brief:
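Viability counter screen run in the same wells as the beta-lactamase reporter assay: HEK 293T VDR-UAS-bla cells, 16 h compound exposure at 37C with 3 nM (final) 1-alpha,25-dihydroxyvitamin D3. CellTiter-Glo luminescence, 30 min, room temperature.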
In general terms: Quantitative high-throughput screening tests each substance at several concentrations.

The nature of assay [3]: qHTS assay to identify small molecule agonists of the NFkB signaling pathway - cell viability counter screen (AID 1159515; calls by dose curve; note: nearly all actives have a fitted effect of over 55% in size; note: potency is the fitted concentration of half-maximal effect). The method in brief: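 Plate 2,000 NFkB-bla ME-180 cells/well; incubate overnight. Add compounds, 5 hr at 37 C. Add FRET substrate, 1.5 hr RT. Add CellTiter-Glo, 30 min RT; read luminescence.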
The nature of assay [4]: qHTS assay to identify small molecule agonists of the endoplasmic reticulum stress response signaling pathway - cell viability counter screen (AID 1159517; calls by dose curve; note: nearly all actives have a fitted effect of over 50% in size; note: potency is the fitted concentration of half-maximal effect). The method in brief:
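Cytotoxicity of test compounds toward ESRE-bla HeLa cells was assessed after 5 hr exposure. The luminescent CellTiter-Glo signal was measured 30 min after reagent addition.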

In assay [5] the target is Nuclear receptor ROR-gamma (Homo sapiens) (UniProt P51449). Nature of the assay: qHTS assay to identify small molecule antagonists of the retinoid-related orphan receptor gamma (ROR-gamma) signaling pathway (AID 1159521; note: nearly all actives have a fitted effect of over 50% in size; note: potency is the fitted concentration of half-maximal effect). The method in brief:
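Luminescence readout (ONE-Glo, 30 min RT) after 16 h doxycycline induction; loss of signal scored as antagonism. CHO cells with TET-inducible RORγ and RORE-LUC reporter; compounds added 2 h before 1 uM final doxycycline.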

Assay [6] is described as follows: qHTS assay to identify small molecule agonists of the AP-1 signaling pathway - cell viability counter screen (AID 1159525; calls by dose curve; note: nearly all actives have a fitted effect of over 55% in size; note: potency is the fitted concentration of half-maximal effect). The procedure, abridged: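 Each titration point was normalised to DMSO and tetra n-octyl ammonium bromide controls. The read was Cell Titer Glo luminescence after 30 min at RT, following 5 h compound exposure of ME-180 AP-1-bla cells at 37 °C.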

A short description of assay [7]: qHTS assay to identify small molecule agonists of the AP-1 signaling pathway (AID 1159526; calls by dose curve; note: potency is the fitted concentration of half-maximal effect).
In assay [8] the target is Retinoic acid receptor RXR-alpha (Homo sapiens) (UniProt P19793). Nature of the assay: qHTS assay to identify small molecule agonists of the RXR signaling pathway (AID 1159527; calls by dose curve; note: nearly all actives have a fitted effect of over 35% in size). The method in brief:
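Agonist mode; 9-cis retinoic acid positive control. HEK 293T UAS-bla reporter cells, 2% charcoal-stripped FBS, 16 hr compound exposure at 37 C/5% CO2. LiveBLAzer B/G FRET substrate 2 hr RT; ex 405, em 460/530 nm.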

Assay [9] is described as follows: qHTS assay to identify small molecule agonists of the RXR signaling pathway - cell viability counter screen (AID 1159529). Note: nearly all actives have a fitted effect of over 50% in size. Note: potency is the fitted concentration of half-maximal effect. The procedure, abridged:
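Luminescence from CellTiter-Glo (30 min, RT) measured viability in the same wells as the beta-lactamase reporter readout. Cells: GeneBLAzer RXR-alpha HEK 293T, 2% charcoal-stripped FBS. Compound exposure 16 hr, 37 C.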

Assay [10] can be described thus: qHTS assay to identify small molecule antagonists of the retinoic acid receptor (RAR) signaling pathway (AID 1159552; note: nearly all actives have a fitted effect of over 50% in size; note: potency is the fitted concentration of half-maximal effect). The procedure, abridged:
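Luminescence from a RARE luciferase reporter in C3RL4 cells served as read-out. Cells received compounds together with 1 uM final retinol and incubated 6 hr at 37 C before detection reagent was added for 30 min at room temperature.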

Assay [11] is described as follows: qHTS assay to identify small molecule agonists of the retinoic acid receptor (RAR) signaling pathway (AID 1159553). The method in brief: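 Compounds dissolved in DMSO were pinned onto C3RL4 cells seeded the previous day, and plates were held 6 hr at 37 C. RARE-driven luciferase output was then read by luminescence.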
Assay [12] is described as follows: qHTS assay to identify small molecule antagonists of the estrogen related receptor (ERR) signaling pathway from Tox21 library - cell viability counter screen (AID 1224834). Note: nearly all actives have a fitted effect of over 30% in size. Note: potency is the fitted concentration of half-maximal effect. The procedure, abridged: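 In this quantitative HTS format, ERR cells receive compounds in DMSO and are incubated for 17.5 h at 37 C. Live-cell protease activity is then detected with CellTiter-Fluor.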

In assay [13] the target is Luciferin 4-monooxygenase (Photinus pyralis) (UniProt P08659). Nature of the assay: qHTS assay to identify small molecule inhibitors of firefly luciferase (AID 1224835). Note: series mostly up to about 120 µM; nearly all actives have a fitted effect of over 25% in size. The procedure, abridged: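 Quantitative HTS format; KM concentrations of both substrates. Purified P. pyralis FLuc activity quantified from luminescence images.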
A short description of assay [14]: qHTS assay to identify small molecule agonists of the endoplasmic reticulum stress response signaling pathway (AID 1159516; active = well fitted activation curve with a large enough effect in the signal ratio in the repeat runs, not every such curve was filed as active; the % refers to the signal ratio). The procedure, abridged:
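Beta-lactamase expression from the ER stress response element in HeLa reporter cells is quantified with the LiveBLAzer B/G FRET substrate, read at 405 nm excitation after 2 hr at room temperature, following 5 hr compound treatment at 37 C.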

Assay [15] is described as follows: qHTS assay to identify small molecule antagonists of the retinoid-related orphan receptor gamma (ROR-gamma) signaling pathway - cell viability counter screen (AID 1159520). Note: nearly all actives have a fitted effect of over 50% in size. Note: potency is the fitted concentration of half-maximal effect. The procedure, abridged: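 Tet-on ROR gamma CHO cells (1,000/well) were plated 4 hr, given compounds in DMSO for 2 hr at 37 C, then induced with 1 uM final doxycycline for 16 hr. Viability was read as ATP by CellTiter-Glo luminescence after 30 min.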

Assay [16] in a line: qHTS assay to identify small molecule antagonists of the retinoid acid receptor (RAR) signaling pathway - cell viability counter screen (AID 1159551). Note: nearly all actives have a fitted effect of over 35% in size. Note: potency is the fitted concentration of half-maximal effect. The method in brief:
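Viability of C3RL4 cells is quantified from ATP by luminescence after 6 h treatment at 37 C with compounds and 1 uM retinol.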

The nature of assay [17]: qHTS assay to identify small molecule antagonists of the estrogen related receptor (ERR) signaling pathway (AID 1224819). The method in brief:
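ERR reporter cells were plated at 2,000 cells/well and left 6 h at 37 C/5% CO2 before pin-tool transfer of compounds in DMSO. After 18 h at 37 C, One-Glo was added and luminescence was read 30 min later at room temperature.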

Assay [18] can be described thus: qHTS assay to identify small molecule agonists of the estrogen related receptor (ERR) signaling pathway (AID 1224820). The procedure, abridged: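 Luminescence readout (One-Glo, 30 min RT) from NTP-supplied ERR cell line exposed to compounds for 18 h at 37 C. Cells seeded 2,000 per well and pre-incubated 6 h before pin-tool compound transfer.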
Assay [19] is described as follows: qHTS assay to identify small molecule agonists of the estrogen related receptor signaling pathway with the pleiotropic PPARgamma coactivator (PGC) (AID 1224823). The procedure, abridged: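 Luminescence readout (One-Glo, 30 min RT) from PGC/ERR cell line treated 18 h at 37 C with pin-tool-delivered DMSO compound solutions; cells plated 6 h before dosing. Quantitative HTS format.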

Assay [20] has as its system estrogen-related receptor alpha (ERRalpha) with PGC-1alpha coactivator, human. Description: qHTS assay to identify small molecule antagonists of the estrogen related receptor signaling pathway with the pleiotropic PPARgamma coactivator (PGC) (AID 1224821; calls by dose curve). The method in brief:
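PGC/ERR reporter cells; 6 h pre-incubation 37 C/5% CO2; pin-tool compound in DMSO, 18 h 37 C; One-Glo added, 30 min RT; luminescence read. qHTS antagonist mode.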

Where “and” joins values, the source holds several entries; their conditions need not be identical. Equal entries are not always repeated. Records with an inconclusive call do not appear. More than one record can exist for a structure, and the calls need not agree. Calls of active or inactive are those of the source. Unless noted, calls come from the whole dose curve; as a rule, active = well fitted curve in the direction sought with a large enough effect in the repeat runs; inconclusive = weak or mixed curves; inactive = no such curve, though single readings can be large; an effect the other way counts as inactive or inconclusive.

Luciferin 4-monooxygenase (Photinus pyralis), sequence (P08659 whole entry, looked up): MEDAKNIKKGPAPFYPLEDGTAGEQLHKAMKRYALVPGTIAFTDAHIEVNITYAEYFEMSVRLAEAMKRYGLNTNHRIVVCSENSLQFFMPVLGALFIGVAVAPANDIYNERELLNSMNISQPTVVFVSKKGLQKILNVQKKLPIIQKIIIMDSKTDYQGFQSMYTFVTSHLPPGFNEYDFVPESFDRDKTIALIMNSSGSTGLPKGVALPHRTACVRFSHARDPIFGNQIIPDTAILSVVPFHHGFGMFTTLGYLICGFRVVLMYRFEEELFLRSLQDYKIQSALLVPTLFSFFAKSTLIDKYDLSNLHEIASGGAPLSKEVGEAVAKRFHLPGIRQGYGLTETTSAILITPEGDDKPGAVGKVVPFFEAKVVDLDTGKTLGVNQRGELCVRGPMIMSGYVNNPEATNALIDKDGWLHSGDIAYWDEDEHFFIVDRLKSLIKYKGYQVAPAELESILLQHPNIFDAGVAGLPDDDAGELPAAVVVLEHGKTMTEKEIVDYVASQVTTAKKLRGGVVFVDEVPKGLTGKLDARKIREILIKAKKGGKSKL
Retinoic acid receptor RXR-alpha (Homo sapiens), sequence (P19793 whole entry, looked up): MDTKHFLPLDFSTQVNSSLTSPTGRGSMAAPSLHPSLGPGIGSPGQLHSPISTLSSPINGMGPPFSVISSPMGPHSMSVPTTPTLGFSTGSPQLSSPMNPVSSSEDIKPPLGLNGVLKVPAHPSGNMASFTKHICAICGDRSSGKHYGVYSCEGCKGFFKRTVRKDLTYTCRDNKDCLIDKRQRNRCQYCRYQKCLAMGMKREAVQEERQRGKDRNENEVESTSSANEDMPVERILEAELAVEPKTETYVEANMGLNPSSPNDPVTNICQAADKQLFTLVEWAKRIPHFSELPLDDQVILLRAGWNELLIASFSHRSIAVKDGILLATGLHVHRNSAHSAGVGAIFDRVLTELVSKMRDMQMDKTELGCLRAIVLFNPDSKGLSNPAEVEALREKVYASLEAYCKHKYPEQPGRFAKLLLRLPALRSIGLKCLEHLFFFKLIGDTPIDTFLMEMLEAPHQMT

In the case of `O=C(O)c1cccc(C(=O)O)c1`, the Potency entry in assay [1], in assay [2], in assay [3], in assay [4], in assay [5] and in assay [6] was “inactive” each time. The Potency result in [7], in assay [8], in [9], in [10], in assay [11] and in [12] was “inactive” in each case. Also, the Potency entry in [13] was “inactive”.
Turning to `CC(=O)CC(C)=O`, the call in assay [14] was inactive. The Potency result in assay [4], in [15], in assay [5], in [6], in [7] and in assay [8] was “inactive” in each case. Besides, the Potency entry in assay [9], in assay [16], in assay [11], in [12] and in assay [13] was “inactive” in each case.
With `COC(=O)[C@H]1[C@H]2C[C@@H]3c4[nH]c5cc(OC)ccc5c4CCN3C[C@H]2C[C@@H](OC(=O)c2cc(OC)c(OC)c(OC)c2)[C@@H]1OC`, the Potency result in assay [1], in assay [3], in [4], in assay [6], in assay [7] and in [9] was “inactive” each time. In addition, in assay [16], the Potency result is “inactive”. Moreover, the Potency entry was “inactive and 31.8 µM (active)” in assay [2]; 30.6 µM (active) and 28.1 µM (active) in assay [5]; 21.1 µM (active) in assay [17]; 22.3 µM (active) in [12]. The compound was called inactive in [18] and in assay [19].
For the compound `Cc1cc(Cc2cc(C)cc(C(C)(C)C)c2O)c(O)c(C(C)(C)C)c1`, the Potency in [1] is 9.82 µM (active) and 13.8 µM (active); in assay [2], 19.6 µM (active) and 19.5 µM (active); in assay [3], 11 µM (active) and 17.4 µM (active); in assay [4], 17.5 µM (active) and 21.9 µM (active); in assay [5], 19.4 µM (active) and 27.3 µM (active); in assay [6], 11 µM (active) and 13.8 µM (active). Moreover, the Potency in [9] was 12.4 µM (active) and 21.9 µM (active); in assay [16], 54.8 µM (active) and 48.6 µM (active); in assay [10], 43.5 µM (active) and 61.1 µM (active); in assay [12], 48.8 µM (active) and 43.3 µM (active). Further, the Potency entry in [13] was “inactive”.
For the compound `CC[C@]1(O)C[C@@H]2CN(CCc3c([nH]c4ccccc34)[C@@](C(=O)OC)(c3cc4c(cc3OC)N(C)[C@H]3[C@@](O)(C(=O)OC)[C@H](OC(C)=O)[C@]5(CC)C=CCN6CC[C@]43[C@@H]65)C2)C1`, the Potency result in assay [1], in assay [2], in assay [3], in [4], in assay [6] and in assay [16] was “inactive” throughout. In addition, in assay [13], the Potency entry is “inactive”. In addition, the Potency in assay [5] is 596 nM (active) and 8.41 µM (active); in assay [7], 0.268 µM (active); in [12], 0.841 µM (active).
For the compound `Cc1c(O)cccc1C(=O)N[C@@H](CSc1ccccc1)[C@H](O)CN1C[C@H]2CCCC[C@H]2C[C@H]1C(=O)NC(C)(C)C`, the Potency in assay [2] is 23.9 µM (active) and 21.3 µM (active); in assay [5], 23.7 µM (active) and 9.44 µM (active); in [17], 19.6 µM (active); in assay [12], 8.41 µM (active) and 11.9 µM (active). Moreover, the Potency entry in [3], in assay [4], in assay [6], in assay [7], in assay [16] and in [20] was “inactive” each time. Also, the call in [18] and in assay [19] was inactive.
As to `Oc1ccc(Cl)cc1Cc1cc(Cl)ccc1O`, the Potency in assay [2] was 28 µM (active) and 6.74 µM (active); in [4], 54.9 µM (active) and inactive; in assay [15], 24.8 µM (active); in assay [6], 55.9 µM (active); in [9] it was 49.9 µM (active); in assay [10], 31.2 µM (active) and 27.3 µM (active). For the same compound, the Potency in assay [12] is 44.1 µM (active) and 61.1 µM (active) and 29.8 µM (active). Also, the Potency entry in assay [3], in assay [8], in [11] and in assay [13] was “inactive” in each case.
